Each structure is given as a SMILES string.

This assay has as its system Human papillomavirus type 1a protein E7 (residues 44-93). The experiment in a line: HPV1a E7 fragment binders on microarrays, primary screen, biochemical, small-molecule microarray, residues 44-93, 635 nm fluorescence (AID 1108).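 Also: E7 fragment applied at 1 µg/mL in TBST for 1 h at 4 C; score combines spot fluorescence with its signal to noise ratio.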 Particulars: small-molecule microarray binding, fluorescence 635 nm; higher = more signal.
In turn, `Oc1ccc2cc[n+](Cc3cccc(OC(F)(F)F)c3)cc2c1` returned a composite z-score of -0.112.

As for `CC1CC/C=C\[C@H]2OC34C=CCN(CCN5CCOCC5)C(=O)[C@H]3N(CCCCCO)C(=O)[C@@H]4C2C(=O)O1` (stereo partly specified), the composite z-score was -1.78.

Regarding `C=C(C(=O)CC[C@@H](OC(=O)c1cccnc1)c1ccc(CO)o1)C(C)C`, the composite z-score was determined as 1.03.

`C=CCC(OC(C)=O)[C@@H]1[C@@H](N(Cc2cc3ccccc3o2)C(=O)c2cccc3ccccc23)c2cc(OCCCO)ccc2N1C(=O)Cc1ccc(OC)cc1` (stereo partly specified) displayed a composite z-score of -0.0348.

As for `C=CCN1C(=O)[C@]2(COC(c3ccc(OCCCO)cc3)=N2)Cc2ccccc21`, the composite z-score came to 1.17.

Compound `O=C(NCc1ccccc1)[C@@H]1c2ccccc2C(=O)N(C2CCCCC2)[C@H]1c1ccc(CO)cc1` showed a composite z-score of 1.47.

Turning to `[N-]=[N+]=NCc1ccccc1C[C@@]1(C(=O)NCc2ccccc2)N=C(c2ccc(OCCCO)cc2)O[C@@H]1c1ccccc1CN=[N+]=[N-]`, the composite z-score was -0.0428.

For the compound `CCOC(=O)C=Cc1cccc(OC)c1O`, the composite z-score is -0.0381.

Consider `CN(C)CCCC[C@@H]1NC(=O)[C@H]2C[C@@H](C(=O)NCCCCCNC(=O)CS)[C@@H](c3ccc(O)cc3)N2C1=O`, for which the composite z-score was -0.781.

Regarding `COC(=O)[C@@]1(Cc2ccccc2)[C@H]2c3cc(C(=O)N(C)C)n(Cc4cc(F)c(F)c(F)c4)c3C[C@H]2CN1C(=O)c1ccccc1`, the composite z-score is 1.28.

Consider `C=C(C)[C@@H]1CC=C(C(O)C2C=CC3C(=O)N(Cc4ccccc4)C(=O)C3N2n2cnnc2)CC1` (stereo partly specified), for which the composite z-score was 0.146.

For `O=C(NCCN1CCOCC1)[C@@H]1c2ccccc2C(=O)N(Cc2cc(F)cc(C(F)(F)F)c2)[C@H]1c1ccc(CO)cc1`, the composite z-score stood at 1.44.

`O=C1O[C@H](c2ccccc2)[C@H](c2ccccc2)N2[C@H]1[C@@H](C(=O)NC[C@H](O)c1ccccc1)[C@]1(C(=O)Nc3ccc(C#CC4(O)CCCCCC4)cc31)[C@H]2c1ccccc1OCCO` showed a composite z-score of 1.36.

For `C=C(/C(=C/C[C@@H](OC(=O)c1ccncc1)c1ccc(CO)o1)c1cc(C(=O)OC)ccc1OC)C(C)C`, the composite z-score worked out at 0.838.

`COc1ccc([Si](C)(C)[C@@H]2[C@@H](CCO)O[C@]3(C(=O)N(Cc4ccccc4)c4ccc(N(C=O)c5ccccc5)cc43)[C@H]2C)cc1` returned a composite z-score of -0.736.

The compound `CCCCCCC#C[Si](O[C@H](c1ccccc1)c1cn([C@H](C)c2ccccc2)nn1)(C(C)C)C(C)C` yielded a composite z-score of 0.444.

In turn, `[N-]=[N+]=NCc1ccccc1[C@@H]1OC(c2ccc(OCCCO)cc2)=N[C@]1(Cc1ccccc1)C(=O)O` showed a composite z-score of 1.38.

For the compound `CCCC[C@@H]1C[C@H]1[C@@H](NC(=O)c1ccccc1)c1ccc(-c2ccccc2)cc1`, the composite z-score came out at 1.34.

The compound `Cc1ccc(S[C@]2(C(=O)NCCN3CCOCC3)CC(=O)N(C3CCCCC3)[C@@H]2c2ccc(CO)cc2)cc1` yielded a composite z-score of 1.29.

In turn, `CC(C)NC(=O)[C@@]1(c2ccc([N+](=O)[O-])cc2)CC(=O)N(C(C)C)[C@@H]1c1ccc(CO)cc1` showed a composite z-score of 0.559.

`C=CCN1Cc2ccccc2C[C@@]2(COC(c3ccc(OCCCO)cc3)=N2)C1=O`: the composite z-score stood at 1.42.

In the case of `COCCn1c(C(=O)N2CCCC2)cc2c1C[C@H]1CN(C(=O)c3ccccc3)[C@@](Cc3ccc(OC)cc3)(C(=O)OC)[C@@H]21`, the composite z-score was found to be 0.279.

Consider `C=C[C@@H](C)[C@@H](OC(=O)Nc1ccc(OC)cc1)c1ccc(O)c2ccccc12`, for which the composite z-score came out at 0.118.

`COCCOC(=O)N1C(=O)[C@@]2(c3ccccc31)[C@H](C(=O)N1CCCCCCC1)[C@H]1C(=O)O[C@H](c3ccccc3)[C@H](c3ccccc3)N1[C@@H]2c1ccccc1OCCO`: the composite z-score was 1.36.

`COCCn1c(C(=O)N(C)C)cc2c1C[C@H]1CN(C(=O)c3ccccc3)[C@@](Cc3ccc(F)cc3)(C(=O)OC)[C@@H]21` came in with a composite z-score of 1.3.

The compound `CC(C)N1C(=O)c2ccccc2[C@](C)(C(=O)NCCCN(C)C)[C@@H]1c1ccc(CO)cc1` showed a composite z-score of -0.0305.

The compound `O=C1C2C=CC(C(O)c3ccc(-c4ccccc4)s3)N(Nc3ccccc3F)C2C(=O)N1c1ccccc1` (stereo unspecified) returned a composite z-score of 1.37.

Compound `CN1C(=O)C2C(C1=O)C1C=C(c3ccc(CO)cc3)C2C(C2CC2)N1Cc1sc2ccccc2c1Cl` (stereo unspecified) displayed a composite z-score of 0.946.

Take `CO[C@H]1O[C@H](CO)[C@@H](OC(=O)Nc2ccc3c(c2)OCO3)[C@H](OC(=O)Nc2ccc3c(c2)OCO3)[C@H]1OC(=O)Nc1ccc2c(c1)OCO2`: the composite z-score stood at 1.45.

`C=CC[C@]1(C(=O)NCCN2CCOCC2)N=C(c2ccc(OCCCO)cc2)O[C@H]1c1ccccc1N=[N+]=[N-]` displayed a composite z-score of 1.01.

As for `C=CCNC(=O)[C@@H]1[C@H]2C(=O)O[C@H](c3ccccc3)[C@H](c3ccccc3)N2[C@H](c2ccccc2OCCO)[C@@]12C(=O)N(C(=O)OCCOC)c1ccc(C#CCC(C(=O)OC)C(=O)OC)cc12`, the composite z-score came to 1.12.
